Screens from PubChem.
Only a selection was taken, and hits are over-represented in it overall.
CD40 NFkB inh – inhibitors of CD40-induced NF-kB signaling, primary screen, BL2 cells, luciferase reporter, single point. CD40L-induced, 4 h. inhibition, % at 10 µM. 83,000 tested, 0.94% active;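 active = mean inhibition of at least 50% with a set share of replicates also reaching that level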;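 note: 0% = neutral control wells and 100% = IKK inhibitor VII at 50 µM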
* marks the source's active call; other numbers are inactive results; ! = a repeat was not active; [ ] = dose if it differs, or a comment.

SMILES	CD40 NFkB inh
Cc1ccc(-c2ccc(C3[C@@H]4CN(Cc5ccccc5)C[C@H]3N4)cc2)cc1 (stereo partly drawn)	3.3[25 µM]
CC(=O)Nc1nc2nc(-c3ccccc3)cc(-c3ccccc3)n2n1	30.0*
O=C(O)c1ccccc1O	4.0
CCc1cnc(N2[C@H](C#N)[C@H](c3ccc(C#CCC4CCCC4)cc3)[C@@H]2CO)s1	56.2*[25 µM]
COc1cccc(NC(=O)CN(C)C(=O)C2CCN(C(=O)c3ccccc3C)CC2)c1	-5.6
CCc1cnc(N2[C@H](C#N)[C@H](c3ccc(-c4cccc(F)c4)cc3)[C@@H]2CO)s1	-13.0[25 µM]
CCc1cnc(N2[C@@H](C#N)[C@@H](c3ccc(C#CCC4CCCC4)cc3)[C@@H]2CO)s1	15.7[25 µM]
COc1ccccc1NC(=O)N(C)C[C@@H]1OCc2ccccc2-c2c(n(C)c3ccccc23)C(=O)N([C@H](C)CO)C[C@@H]1C	8.6
CCNC1=C(Cl)C(=O)c2ccccc2C1=O	-24.8
COc1cccc(S(=O)(=O)N2[C@@H]3CNC[C@H]2C3c2ccc(/C=C/c3ccccc3)cc2)c1 (stereo partly drawn)	-3.9[25 µM]
COc1ccc2cc(C(=O)CS(=O)(=O)c3ccc(Cl)cc3)c(=O)oc2c1	3.3
N#Cc1cnc(Nc2nc3ccccc3o2)nc1-c1ccccc1	-19.8
CO[C@H]1CN(C)C(=O)c2ccc(NS(=O)(=O)c3c(C)noc3C)cc2OC[C@H](C)NC[C@H]1C	-0.6[25 µM]
O=C(O)c1ccc([N+](=O)[O-])cc1	6.4
Cc1ccc(F)cc1C(=O)N1CCCC(C)(C(=O)NS(=O)(=O)C2CC2)C1 (stereo not drawn)	-12.8
C[C@H]1CN([C@@H](C)CO)C(=O)c2cc(-c3ccncc3)cnc2O[C@@H]1CN(C)C(=O)CN1CCOCC1	-2.9[25 µM]
CN(C)C(=O)c1cccc(-c2ccc3c(c2)[C@@H]2[C@@H](CCN2C(=O)c2ccccc2)[C@H](CO)N3C)c1	-2.2[25 µM]
O=C(COc1coc(CN2CCCc3ccccc32)cc1=O)Nc1ccc([N+](=O)[O-])cc1	-32.9
COc1ccc2c3c(n(C)c2c1)[C@@H](CO)N(C(=O)Nc1ccc(F)cc1)CC31CCN(C(=O)c2ccc3c(c2)OCO3)CC1	29.7[25 µM]
C[C@@H]1CCCCO[C@@H](CN(C)Cc2ccc(C(F)(F)F)cc2)[C@H](C)CN([C@H](C)CO)C(=O)c2cc(NC(=O)Nc3cccc4ccccc34)ccc2O1	29.0[25 µM]
COc1ccccc1C#Cc1ccc([C@@H]2[C@H]3CN(C(=O)C4CCC4)CCCCN3[C@H]2CO)cc1	5.6[25 µM]
O=C(Nc1cc(=O)[nH]c2nc(-c3ccc(Cl)cc3)nn12)c1ccccc1	11.6
O=C(Nc1ccccc1)c1ccc(-c2ccc([N+](=O)[O-])cc2)o1	-47.2
O=C(NCCN1CCOCC1)c1cccc(S(=O)(=O)N2CCCC2)c1	2.1
C[C@@H]1CN([C@@H](C)CO)C(=O)c2c(c3ccccc3n2C)-c2ccccc2CO[C@@H]1CN(C)C(=O)c1ccccc1	8.4
SMILES	CD40 NFkB inh
CC(C)[C@H](N)C(=O)N[C@H]1CCC2C3CC=C4C[C@@H](O)CC[C@]4(C)C3CC[C@@]21C (stereo partly drawn)	71.0*
COc1cc(C=NOC(=O)Nc2ccccc2)cc(OC)c1OC	-25.6
CCCCCCCCNC(C)C(O)c1ccc(SC(C)C)cc1 (stereo not drawn)	38.9*
N#Cc1cccc(-c2ccc(C3[C@H]4CNC[C@@H]3N4Cc3cccc(F)c3)cc2)c1 (stereo partly drawn)	0.4[25 µM]
C[C@@H]1CCCCO[C@@H](CN(C)Cc2ccc(C(F)(F)F)cc2)[C@@H](C)CN([C@H](C)CO)C(=O)c2cc(NC(=O)Nc3cccc4ccccc34)ccc2O1	15.8[25 µM]
CN(C)C1CCCCC=CC(=O)NC1 (stereo not drawn)	4.2
O=C(N[C@H]1CC[C@@H](CCn2cc(C3CCCC3)nn2)O[C@@H]1CO)c1cccnc1	5.8
O=C(Nc1ccc(F)cc1)N1CCCCN2[C@@H](CO)[C@@H](c3ccc(C#Cc4ccccc4)cc3)[C@@H]2C1	62.6*
CN1c2ccc(-c3ccccc3)cc2[C@@H]2[C@@H](CCN2C(=O)c2ccccn2)[C@H]1CO	-3.9
CCCCCC(=O)NNC(=O)c1ccc(-c2ccccc2)cc1	9.4
CCCn1cnnc1CNC(=O)C1CCC(=O)N(CCCc2ccccc2)C1 (stereo not drawn)	9.6
Cc1cnc2c(N)cc(C)c(C)c2c1	90.2*
CCN(CC(=O)Nc1c(F)cccc1F)C(=O)/C=C/c1ccc2ccccc2n1	-8.9
CC(C)(C)[S@](=O)N1Cc2cc(C(=O)NCC(F)(F)F)nc(-c3cccc(-c4cccc(F)c4)c3)c2[C@@H]1CCO	79.9*[25 µM]
CCn1c2ccccc2c2cc(/C=C(/C#N)C(N)=S)ccc21	-5.3
C[C@@H]1CN([C@H](C)CO)C(=O)c2c(c3ccccc3n2C)-c2ccccc2CO[C@H]1CN(C)Cc1cccc(O)c1	8.8
CC(=O)N1[C@@H](CO)[C@@H]2c3ccccc3N(S(=O)(=O)c3ccccc3C)C[C@@H]21	12.2[25 µM]
O=C(NCCc1ccc2c(c1)OCCO2)c1cccc(S(=O)(=O)N2CCCC2)c1	43.1*
CC(C)NC(=O)N1[C@H](CO)[C@H](c2ccc(C#CC3CCCC3)cc2)[C@@H]1C#N	-20.4
Cc1noc(/C=C/c2ccccn2)c1[N+](=O)[O-]	42.5*
COc1ccc2oc(-c3ccncc3)cc(=O)c2c1	-48.8
CN1CCc2cc3c(cc2C(=O)Cc2ccc4c(c2C1)OCO4)OCO3	-4.3[25 µM]
N#C[C@H]1[C@H](c2ccc(C#CC3CCCCC3)cc2)[C@@H](CO)N1C(=O)Nc1ccc(F)cc1	63.4*[25 µM]
Fc1ccc(-c2nnc(NC3=NCCCCC3)o2)cc1	73.7*
COC(=O)[C@H]1[C@H](CO)[C@H]2Cn3c(ccc(-c4ccccc4OC)c3=O)[C@H]2N1CC1CCCC1	-0.4
SMILES	CD40 NFkB inh
Nc1nnc(CCOc2ccc(Cl)cc2)s1	-4.2
CN1C(=O)c2cc(NC(=O)C3CCOCC3)ccc2OC[C@H]2O[C@H](CC(=O)NCC3CCCCC3)CC[C@@H]21	-0.5[25 µM]
O=C(C1CCOCC1)N1CC(=O)N2[C@H](CO)[C@@H](c3ccc(C#CCc4ccccc4)cc3)[C@@H]2C1	12.0[25 µM]
COC(=O)c1ccc2c(=O)[nH]c(COC(=O)c3c(-c4ccccc4)noc3C)nc2c1	28.8*
COc1ccc2c3c(n(C)c2c1)[C@H](CO)N(C(=O)Nc1ccc(F)cc1)CC31CCN(C(=O)Nc2c(C)noc2C)CC1	19.4[25 µM]
CCCN1[C@H](CO)[C@H](c2ccc(C#Cc3ccccc3)cc2)[C@@H]1CNC1CCCC1	-12.6[25 µM]
Cc1ccc(CNC(=O)CCS(=O)(=O)c2ccc(C)cc2)cc1	1.7
CC(=O)N1CCC(N(CCN2CCOCC2)C(=O)Nc2ccc(Cl)c(Cl)c2)CC1	-0.9
O=C(N[C@H]1CC[C@@H](CC(=O)N2CCOCC2)O[C@@H]1CO)c1cccc(F)c1	-3.0[25 µM]
COc1cccc(C#Cc2ccc([C@@H]3[C@@H](C#N)N(C(=O)C4CCCC4)[C@@H]3CO)cc2)c1	-27.2
Cc1ccc2ncccc2c1[N+](=O)[O-]	5.6
COc1ccc(-c2nc(NC(=O)c3ccco3)sc2C)cc1	50.6*
CC1(C)CC(NCc2ccncc2)CC(C)(C)N1	5.1
